Most compounds without a hit are left out; they make up all but 21% or so of the library.
Shiga inhibitor: A qHTS for Small Molecule Inhibitors of Shiga Toxin | Vero cells, Shiga toxin protein synthesis inhibition reporter | actives 9.2% (n = 290,000) | inhibition, % at 38.7 µM | AID 2315, 2010; in the data active = inhibition mostly above about 28%, no sharp cut-off; inactive = mostly below about 43%; also: 0% is about no effect
Pf growth 96h: Primary qHTS for delayed death inhibitors of the malarial parasite plastid, 96 hour incubation | AID 504834, 2011 | P. falciparum luciferase reporter growth, 96 h | Potency, µM (top dose mostly 28.7 µM), inactives show top-dose activity change, negative = inhibition, hits mostly inhibitors | actives 6.9% (n = 320,000); also: potency is read from the fitted curve at half-maximal effect; % is scaled to controls: 0 for no effect and ±100 for the full control effect
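Readout is luminescence from an integrated firefly luciferase in P. falciparum. Red cells, 2% hematocrit and 0.05% parasitemia final, were cultured with compound through two parasite generations (96 hours) at 37 C, 5% CO2.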
Cycloheximide cs: Cycloheximide Counterscreen for Small Molecule Inhibitors of Shiga Toxin. max response, %. cell reporter, cycloheximide protein synthesis inhibition counterscreen. actives 12% (n = 300,000); in the data active = max response mostly above about 13%, no sharp cut-off; inactive = mostly below about 14%; also: read at 38.3 µM for the half of the compounds with a filed dose; 0% is about no effect
Pf growth 48h: Primary qHTS for delayed death inhibitors of the malarial parasite plastid, 48 hour incubation; P. falciparum luciferase growth in erythrocytes, 48 h; Potency, µM (top dose mostly 28.7 µM), for the others: at the top dose activity change, negative = inhibition, usual class: inhibitors; actives 5.9% (n = 310,000); AID 504832, 2011; also: potency is read from the fitted curve at half-maximal effect; % is scaled to controls: 0 for no effect and ±100 for the full control effect
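Cell-based growth assay: transgenic P. falciparum expressing firefly luciferase, cultured in red cells within RPMI 1640 containing 0.5% w/v Albumax, 24 mM bicarbonate and gentamycin. A drop in luciferase activity indicates inhibition.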
* hit, by the source's call; i = inactive; ? = inconclusive; / = not tested or not shown; [ ] = another dose, or the depositor's remark. Unless noted, calls follow the shape of the dose curve; as a rule, active = well fitted inhibition curve with a large enough effect; inconclusive = small, poorly fitted or top-dose-only effect, or another doubt; inactive = no such curve, though single readings can be large or run the other way.

SMILES	Shiga inhibitor	Pf growth 96h	Cycloheximide cs	Pf growth 48h
CCOC(=O)c1sc(/N=C/c2ccc(O)cc2O)cc1C	41.1*	-24.9%	39.7*	12.4%
Cc1cccc(C)c1NC(=O)CNC(=O)C12CC3CC(CC(O)(C3)C1)C2	/	9.0%	/	7.0%
CCN(CC(=O)Nc1ccccc1C(F)(F)F)C(=O)CSCc1ccc(C)cc1	/	16.7%	/	11.2%
CN(C)CC(C)(C)CN=Cc1c(O)[nH]c2ccccc12	27.0	-8.1%	-2.1	4.9%
O=C(c1cc(-c2cccc(O)c2)on1)N1CCN(C(c2ccccc2)c2ccccc2)CC1	-8.9	?	-2.5	1.85µM*
COc1cccc(C(=O)NNC2OC(CO)C(O)C2O)c1 (stereo not drawn)	69.3*	7.5%	30.8*	?
COc1ccc(-n2nc(C#N)c(Cl)cc2=O)cc1	-14.6	54.5%	-4.6	360.1%
Nc1nc(SCC(=O)Nc2ccc3c(c2)OCO3)n[nH]1	-7.3	28.0%	-1.5	-4.5%
CCCc1cc(=O)oc2cc(OCc3ccc(C(=O)O)cc3)ccc12	129.6*	?	46.9*	26.3%
Nc1ccc(-c2nc3ccccc3[nH]2)cc1	101.9*	117.2%	33.0*	113.6%
CC(=O)Nc1ccc(S(=O)(=O)N2CCN=C2SCc2ccccc2C)cc1	-6.9	-19.7%	-2.8	-23.9%
COc1ccc(OC)c(NC(=O)c2cc3oc4ccccc4c3cc2O)c1	-8.0	?	-2.6	4.15µM*
Cc1cc(C)n(-c2ccc([N+](=O)[O-])cc2-c2nn[nH]n2)n1	2.7	4.8%	6.8	39.5%
Cc1ccc(-c2nnc(SCC#CCOC(=O)c3ccco3)o2)cc1	47.0	i	27.1*	/
COc1cc(/C=N/NC(=O)c2sc3nc(C)cc(C)c3c2N)ccc1O	12.8	?	1.4	?
COC(=O)CCC(NC(=O)c1cc(C)oc1C)C(=O)OC (stereo not drawn)	-3.6	10.4µM*	2.3	12.1%
COC(=O)CN1C(=O)COc2ccc(S(=O)(=O)NCc3ccccc3)cc21	-4.2	30.3%	1.6	-1.0%
COCCNC(=S)N/N=C(\C)c1cc2ccccc2o1	25.2*	?	8.9	24.6%
CCN1CCN(c2ccc(S(=O)(=O)N3CCCCC3)cc2NC(=O)CC(C)c2ccccc2)CC1 (stereo not drawn)	/	?	/	9.28µM*
COc1ccc(S(=O)(=O)NCc2ccc3c(c2)OCO3)cc1OC	-17.8	1.17µM*	1.5	-2.8%
O=C(NC(Cc1ccccc1)c1nc2ccccc2[nH]1)c1ccc(Cl)c([N+](=O)[O-])c1 (stereo not drawn)	4.0	?	0.9	-19.4%
CN(Cc1nc2ccccc2c(=O)[nH]1)Cc1nc2ccsc2c(=O)[nH]1	-16.4	?	1.7	?
CN(CC(=O)N1CCc2ccccc21)S(=O)(=O)c1cccs1	98.9*	1.4%	61.3*	/
COC(=O)c1ccc(NC(=O)CN2C(=O)CSC2=O)cc1	17.2	/	15.5*	13.5%
CCCS(=O)(=O)c1nc(S(=O)(=O)c2ccc(C)cc2)c(NCc2ccco2)s1	6.7	?	0.5	11.7µM*
SMILES	Shiga inhibitor	Pf growth 96h	Cycloheximide cs	Pf growth 48h
COc1cc(NC(=O)CCc2nnc3ccc(N4CCN(C)CC4)nn23)cc(OC)c1	9.9	18.3%	12.4	8.0%
CC1(C)CC(=O)C=C(NNC(=O)c2ccccc2O)C1	-15.6	216.0%	-1.8	38.5%
O=C1CCCc2nc(N3CCN(C(=O)c4ccco4)CC3)ncc21	25.1*	9.28µM*	19.5*	126.3%
O=C(CN(Cc1ccco1)C(=O)c1ccc(N2CCCC2=O)cc1)Nc1ccccc1C(F)(F)F	/	-19.0%	/	?
COc1c2ccoc2nc2c(OC)c(OC[C@@H](O)C(C)(C)O)ccc12	/	-6.0%	/	?
COC(=O)/C(=C/c1cccc([N+](=O)[O-])c1)NC(=O)c1ccc(OC)cc1	76.1*	21.4%	52.8*	8.3%
CCCC/C=C/[C@H](c1ccccc1)[C@H](CO)Cc1cnc2ccccc2c1	12.6	/	-1.6	/
Cn1c(CNC(=O)c2ccc3c(c2)OCO3)nnc1SCC(=O)Nc1ccc(F)cc1	-7.6	0.0%	-2.1	8.9%
CC1Cc2nc(SCC(=O)NCc3ccccc3)n(Cc3ccccc3)c(=O)c2S1 (stereo not drawn)	23.1	?	5.3	?
CCCCn1c(O)c(C=NC2CC3CCC2(C)C3(C)C)c(=O)[nH]c1=O (stereo not drawn)	22.7	?	7.2	10.4µM*
CC(C)N(Cc1nc(-c2ccccc2)no1)C(=O)c1ccc([N+](=O)[O-])cc1	1.5	12.6%	0.8	5.3%
CC(C)CNC(=O)[C@@H]1CSC2c3ccccc3C(=O)N21 (stereo partly drawn)	4.0	44.3%	-1.5	34.3%
Oc1ccccc1-c1cc(-c2ccc(F)cc2)n[nH]1	/	?	30.5*	61.6%
CC(C)(C)[C@H]1C=C(C(=O)N2CCN(Cc3ccc4c(c3)OCO4)CC2)O[C@@H](OCc2ccc(CO)cc2)C1	-9.5	?	-1.6	10.4µM*
S=C(NCc1ccccc1)NCc1cccc(Cl)c1	-3.7	3.7µM*	12.9	8.6%
CC1CCc2onc(C(=O)NCc3ccco3)c2C1 (stereo not drawn)	85.1*	?	37.6*	67.2%
COC(=O)[C@@]1(Cc2ccc(F)cc2)[C@H]2c3cc(C(=O)N4CCCC4)n(CCCNc4ncc(C(F)(F)F)cc4Cl)c3C[C@H]2CN1C(=O)c1ccccc1	8.4	?	-2.8	2.08µM*
O=C1C(Oc2ccccc2)C(c2cccs2)N1Cc1ccc2c(c1)OCO2 (stereo not drawn)	12.7	?	0.4	?
CCOc1ccc(CC2S/C(=N/c3ccccn3)NC2=O)cc1 (stereo not drawn)	27.9	79.8%	-3.9	14.7µM*
O=C(Nc1nc2ccc([N+](=O)[O-])cc2s1)c1c(F)cccc1F	17.2	?	2.7	14.7%
COc1ccc(/C=C/c2nc(-c3ccccc3O)n[nH]2)cc1	74.0*	282.1%	70.4*	117.5%
C[C@H](NC(=O)[C@@H]1Cc2ccccc2CN1)C(=O)NCC1CCCO1 (stereo partly drawn)	5.5	-11.4%	-3.9	14.3%
CCNc1ccc(P(=O)(c2ccccc2)c2ccccc2)cc1	5.5	-3.9%	-3.0	0.0%
COc1ccc(C2SCC(=O)N2c2ccc(OC)cc2)cc1 (stereo not drawn)	15.4	374.4%	-1.7	3.0%
CCOC(=O)C1CCCN(c2c(NCCN3CCCCC3C)c(=O)c2=O)C1 (stereo not drawn)	-3.0	4.65µM*	-3.5	-4.4%
SMILES	Shiga inhibitor	Pf growth 96h	Cycloheximide cs	Pf growth 48h
C=CCn1c(O)c(CN2CCOCC2)c(C)c(C#N)c1=O	91.1*	?	29.9*	2.5%
COc1ccc(OC)c(S(=O)(=O)Nc2cccc(-c3ccc(N4CCCCCC4)nn3)c2)c1	9.4	?	7.4	?
Nc1nc(N)c2c(ccc3nccc32)[nH]1	-8.7	3.7µM*	-1.9	1.65µM*
CCCn1c(SC(C)C(=O)N2CCOCC2)nc2ccc(Br)cc2c1=O (stereo not drawn)	/	?	/	-43.5%
COC(=O)c1[nH]c2cccc(OC)c2c1NC(=O)CCN1CCC(C)CC1	-8.8	1.85µM*	-4.8	8.3%
Cc1ccc(C(=O)N(CC(=O)NC2CCCC2)c2ccccc2Cl)s1	-2.4	9.9%	-2.0	-11.4%
Cc1cc(C)nc(Nc2nc(-c3ccccc3)cs2)n1	72.8*	92.0%	53.4*	140.1%
